Laboratory results as given in PubChem BioAssay (EPA / NIEHS).
Inconclusive results are not listed. The source made the active and inactive calls. The calls were made as follows, unless noted: active = hit-call score of the fitted dose curve at least 0.9, where 1 is the maximum; inactive = score below 0.9.

Key:
[1] = CCTE_Shafer_MEA_dev_firing_rate_mean: CCTE's Neural Network Formation Assay for Mean Firing Rate, Shafer Lab (AID 2284031)
Outline: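 Spike frequency (spikes/recording length, averaged over active electrodes) was recorded on days 5, 7, 9 and 12 and collapsed to AUC; rat cortical cultures received compound continuously over 12 days of network development.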

[2] = CCTE_Shafer_MEA_dev_per_burst_spike_percent: CCTE's Neural Network Formation Assay for Percent of Spikes in a Burst, Shafer Lab (AID 2284032)
Outline: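 Value is trapezoidal AUC over recordings on days 5, 7, 9 and 12 of the well-mean fraction of spikes falling in single-electrode bursts; rat cortical cultures exposed continuously from plating, treatment renewed DIV 5 and 9, fitted downward against DMSO.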

[3] = CCTE_Shafer_MEA_dev_active_electrodes_number: CCTE's Neural Network Formation Assay for Number of Active Electrodes, Shafer Lab (AID 2284040; active = hit-call score of the fitted dose curve at least 0.9, where 1 is the maximum)
Outline: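 Counts electrodes per well firing at least 5 spikes/min, recorded on days 5, 7, 9 and 12 in rat cortical cultures dosed continuously from plating (treatment refreshed DIV 5, 9). Value is the area under the curve over recordings, fitted downward relative to DMSO.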

[4] = CCTE_Shafer_MEA_dev_burst_rate: CCTE's Neural Network Formation Assay for Burst Rate, Shafer Lab (AID 2284042)
Outline: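 Developmental network assay measuring how 12-day exposure of rat cortical neuron cultures alters bursting on extracellular MEA recordings. Values are AUC of well-mean burst rate across four recording days, relative to DMSO vehicle.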

[5] = CCTE_Shafer_MEA_dev_bursting_electrodes_number: CCTE's Neural Network Formation Assay for Number of Bursting Electrodes, Shafer Lab (AID 2284043; active = hit-call score of the fitted dose curve at least 0.9, where 1 is the maximum)
Outline: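 Number of electrodes reaching ≥1 burst every 2 min was recorded at DIV 5, 7, 9 and 12 and collapsed as trapezoidal area under the curve. Cultures were rat cortical neurons on MEA plates, dosed continuously from plating with medium and treatment refreshed on DIV 5 and 9.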

[6] = CCTE_Shafer_MEA_dev_burst_duration_mean: CCTE's Neural Network Formation Assay for Mean Burst Duration, Shafer Lab (AID 2284045)
Outline: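 Mean single-electrode burst duration (first to last spike), averaged over bursting electrodes per well, then integrated as area-under-curve across recordings at days 5, 7, 9 and 12. Rat cortical cultures on MEAs, compound present from plating, refreshed at feeds.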

[7] = CCTE_Shafer_MEA_dev_interburst_interval_mean: CCTE's Neural Network Formation Assay for Mean Interburst Interval, Shafer Lab (AID 2284046);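 also: well-mean interburst interval of bursting electrodes as AUC over four recording days; curve fitted for decrease in interburst interval relative to DMSO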
Outline: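 Network formation assay in primary rat cortical cultures, exposed from DIV 0 to 12. Mean interburst interval per well, integrated as AUC over four recordings.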

[8] = CCTE_Shafer_MEA_dev_inter_network_spike_interval_mean: CCTE's Neural Network Formation Assay for Mean Inter-network Spike Interval, Shafer Lab (AID 2284047)
Outline: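 Compound was given at plating to primary rat cortical neurons and renewed with full medium changes on DIV 5 and 9. Extracellular activity was recorded on days 5, 7, 9, 12; AUC values were fitted for loss relative to DMSO control.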

[9] = CCTE_Shafer_MEA_dev_network_spike_number: CCTE's Neural Network Formation Assay for Number of Network Spikes, Shafer Lab (AID 2284048);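 also: synchronized bursts across electrodes counted on days 5 7 9 12 and integrated as AUC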
Outline: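 Number of network spikes (coordinated firing across electrodes) recorded on days 5, 7, 9 and 12 and summarised as area under the curve. Rat cortical cultures on MEA, continuous compound exposure with full medium/treatment exchange at DIV 5 and 9.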

[10] = CCTE_Shafer_MEA_dev_network_spike_peak: CCTE's Neural Network Formation Assay for Mean Number of Electrodes in Network Spike, Shafer Lab (AID 2284049)
Outline: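 Rat cortical primary culture, 1.5 x 10^5 cells/well, 48-well MEA (16 electrodes/well). Dosing day 0 through DIV 12, full media/compound exchange DIV 5, 9. AxIS adaptive spike detection; AUC over days 5/7/9/12; loss-of-signal vs DMSO.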

[11] = CCTE_Shafer_MEA_dev_spike_duration_mean: CCTE's Neural Network Formation Assay for Mean Spike Duration, Shafer Lab (AID 2284051);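 also: mean network spike duration pooled as area under curve over DIV 5 to 12 recordings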
Outline: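 With DMSO as baseline, loss of mean network spike duration was scored from extracellular recordings of rat cortical neurons on MEA plates. Exposure spanned plating to DIV 12; the four recording days were collapsed into one AUC value.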

[12] = CCTE_Shafer_MEA_dev_network_spike_duration_std: CCTE's Neural Network Formation Assay for Standard Deviation of Network Spike Duration, Shafer Lab (AID 2284052);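 also: hits are decreases in network spike duration SD versus DMSO vehicle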
Outline: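 Developing networks of rat cortical neurons were exposed over twelve days in vitro on 48-well MEA plates. Trapezoidal AUC of recordings (DIV 5–12) was analysed for signal loss relative to DMSO vehicle.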

[13] = CCTE_Shafer_MEA_dev_per_network_spike_spike_number_mean: CCTE's Neural Network Formation Assay for Mean Number of Spikes in a Network Spike, Shafer Lab (AID 2284053)
Outline: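 First, rat cortical cells (1.5 x 10^5/well) were seeded onto MEA wells; second, dosing began at plating and was refreshed on DIV 5 and 9; finally, network-spike spike counts across DIV 5–12 were summarized as AUC.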

[14] = CCTE_Shafer_MEA_dev_per_network_spike_spike_percent: CCTE's Neural Network Formation Assay for Percent of Spikes in a Network Spike, Shafer Lab (AID 2284054)
Outline: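 Metric: fraction of spikes falling in a 0.05 s window at network-spike peaks. Recordings were made on days 5, 7, 9 and 12 and collapsed by trapezoidal AUC. Cultures were rat cortical neurons on MEA plates, dosed continuously from plating, re-dosed at media changes.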

[15] = CCTE_Shafer_MEA_dev_mutual_information_norm: CCTE's Neural Network Formation Assay for Mutual Information Normalization, Shafer Lab (AID 2284091)
Outline: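 Shared information across electrodes, tracked on days 5, 7, 9 and 12 of network development and collapsed as trapezoidal area under the curve. Rat cortical cultures were treated continuously from plating, with treatment renewed at feeds on DIV 5 and 9; DMSO baseline, negative-direction fit.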

[16] = CCTE_Mundy_HCI_Cortical_Synap_Neur_Matur_NeuriteSpotCountPerNeuriteLength: CCTE's Synaptogenesis and Neurite Maturation Assay in rat cortical cells for Neurite Spot Count per Neurite Length, Mundy Lab (AID 2284210)
Outline: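 Synaptophysin spots per unit neurite length, measured by automated imaging of MAP2/synaptophysin/Hoechst-stained neurons. Cultures from rat cortex received chemical at DIV 7 with media change through DIV 12; glial growth arrested by AraC at DIV 5; DMSO baseline.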

[17] = CCTE_Mundy_HCI_Cortical_Synap_Neur_Matur_BPCount: CCTE's Synaptogenesis and Neurite Maturation Assay in rat cortical cells for Branch Point Count, Mundy Lab (AID 2284211)
Outline: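 HCI read-out of branch points from MAP2/synaptophysin/Hoechst immunofluorescence; rat cortical cultures, AraC DIV 5, dosing DIV 7, fixed DIV 12; fit in positive direction vs DMSO baseline.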

[18] = CCTE_Mundy_HCI_Cortical_NOG_NeuriteCount: CCTE's Neurite Outgrowth Assay in rat cortical cells for Neurite Count, Mundy Lab (AID 2284212);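 also: cells fixed about two days after chemical exposure began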
Outline: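 Rat cortical primary cells; compound added 2 h post-plating, 1/10 dilution of working solution. Anti-betaIII-tubulin/AF488 ICC; ArrayScan neurite count vs DMSO.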

[19] = CCTE_Mundy_HCI_Cortical_NOG_NeuriteLength: CCTE's Neurite Outgrowth Assay in rat cortical cells for Neurite Length, Mundy Lab (AID 2284213)
Outline: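 First, rat primary cortical cells were plated and, 2 h later, given test chemical as a 1/10 dilution. Finally, βIII-tubulin immunostaining enabled automated imaging of neurite length.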

[20] = CCTE_Mundy_HCI_Cortical_Synap_Neur_Matur_NeuriteLength: CCTE's Synaptogenesis and Neurite Maturation Assay in rat cortical cells for Neurite Length, Mundy Lab (AID 2284214)
Outline: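 Neurite length quantified by automated high-content imaging of MAP2, synaptophysin and Hoechst staining. Rat cortical cells received chemical from DIV 7 to DIV 12 […], glial growth arrested by AraC at DIV 5; DMSO baseline.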

[21] = CCTE_Mundy_HCI_Cortical_Synap_Neur_Matur_SynapseCount: CCTE's Synaptogenesis and Neurite Maturation Assay in rat cortical cells for Synapse Count, Mundy Lab (AID 2284218)
Outline: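 High-content imaging of synaptophysin puncta per MAP2-positive neuron (Hoechst nuclei) in rat cortical cells exposed DIV 7–12 after glial arrest with AraC at DIV 5; decrease relative to DMSO scored.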

[22] = CCTE_Mundy_HCI_hN2_NOG_NeuronCount: CCTE's Neurite Outgrowth Assay in human hN2 cells for Neuron Count, Mundy Lab (AID 2284221; active = hit-call score of the fitted dose curve at least 0.9, where 1 is the maximum)
Outline: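 Read-out is the number of betaIII-tubulin-positive neurons imaged by automated high-content analysis, with DMSO as negative control.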

[23] = CCTE_Mundy_HCI_Cortical_Synap_Neur_Matur_NeuriteCount: CCTE's Synaptogenesis and Neurite Maturation Assay in rat cortical cells for Neurite Count, Mundy Lab (AID 2284222);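 also: exposure from day 7 to day 12 in vitro with readout at day 12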
Outline: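 In this multiplexed morphology readout, rat primary cortical neurons are fixed at DIV 12 following dosing at DIV 7 and stained for MAP2, synaptophysin and nuclei. High-content image analysis yields neurite count.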

[24] = CCTE_Mundy_HCI_Cortical_Synap_Neur_Matur_CellBodySpotCount: CCTE's Synaptogenesis and Neurite Maturation Assay in rat cortical cells for Cell Body Spot Count, Mundy Lab (AID 2284223)
Outline: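 High-content imaging counts synaptophysin puncta on neuronal cell bodies per neuron after MAP2/synaptophysin immunostaining. Rat primary cortical cells, glia arrested with AraC at DIV 5, were exposed DIV 7–12; signal decrease measured against DMSO.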

[25] = CCTE_Mundy_HCI_Cortical_NOG_NeuronCount: CCTE's Neurite Outgrowth Assay in rat cortical cells for Neuron Count, Mundy Lab (AID 2284236; active = hit-call score of the fitted dose curve at least 0.9, where 1 is the maximum;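 also: neurons counted by imaging betaIII-tubulin and Hoechst stained cortical cells; cells exposed to compound for about 48 hours before fixation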)
Outline: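 Read-out: neuron number by high-content imaging of betaIII-tubulin (Alexa Fluor-488) and Hoechst-labelled rat primary cortical cells.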

[26] = CCTE_Mundy_HCI_Cortical_NOG_BPCount: CCTE's Neurite Outgrowth Assay in rat cortical cells for Branch Point Count, Mundy Lab (AID 2284237)
Outline: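 Measured 50.33 h after dosing, this morphology endpoint uses rat primary cortical cultures labelled for betaIII-tubulin. Branch points are quantified by high-content imaging, with DMSO as negative control and baseline.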

[27] = CCTE_Mundy_HCI_hNP1_Casp3_7: CCTE's Caspase-Glo 3/7 Assay in human neuroprogenitor cells for Apoptosis, Mundy Lab (AID 2284240)
Outline: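 Apoptosis is scored by activated caspase-3/7 luminescence in WA09-derived neural progenitor cells, measured 26.5 h after chemical dosing. Values represent gain of signal relative to DMSO vehicle.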

[28] = CCTE_Mundy_HCI_hNP1_CellTiter: CCTE's Cell Titer-Glo 2 Assay in human neuroprogenitor cells for Viability, Mundy Lab (AID 2284241; active = hit-call score of the fitted dose curve at least 0.9, where 1 is the maximum)
Outline: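 Human neural progenitor cells (hNP1, WA09-derived) were plated on poly-L-ornithine/laminin and grown 40 to 44 hours at 37 °C, 5% CO2 before chemical addition. Twenty-four hours later, ATP was measured by CellTiter-Glo luminescence; loss of signal versus DMSO indicates reduced viability.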

[29] = CCTE_Mundy_HCI_Cortical_Synap_Neur_Matur_NeuronCount: CCTE's Synaptogenesis and Neurite Maturation Assay in rat cortical cells for Neuron Count, Mundy Lab (AID 2284242; active = hit-call score of the fitted dose curve at least 0.9, where 1 is the maximum;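 also: hits reduce neuron count versus DMSO baseline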)
Outline: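 Neuron counts come from automated high-content imaging of Hoechst nuclei and MAP2/synaptophysin immunostaining at DIV 12, with loss of signal judged against DMSO. Cultures of rat cortical cells had glial growth arrested by AraC at DIV 5; chemical exposure began DIV 7.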

Measured: AC50

C[C@H](N)Cc1ccccc1
active: [29] 43.6 nM
inactive: all other assays above
